Results published in the supplement of paper PMC9694430.
Structures can show the parent of a compound that is named as a salt.

What was measured:
Assay in all cases: thermal shift delta Tm vs DMSO control; higher = stronger stabilization (binding)
Conditions in all cases: 12.5 µM; protein concentration 2 µM
LOC_OS02G45750-cb003 = tested on: LOC_OS02G45750-cb003
Summary of the method: (§1)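 Heating from 25°C to 95°C at 0.05°C/s, fluorescence was recorded for 19.5 μl wells of 2 μM E. coli-expressed, purified rice kinase domain in 100 mM potassium phosphate pH 7.5, 150 mM NaCl, 10% glycerol and 5 × SYPRO Orange with compound in DMSO. Boltzmann fits gave melting temperatures for this differential scanning fluorimetry assay. The shift reported is the mean of three replicates against the DMSO-only protein.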

LOC_OS02G54510-cb004 = tested on: LOC_OS02G54510-cb004
Summary of the method: as §1

LOC_OS03G04050-cb001 = tested on: LOC_OS03G04050-cb001
Summary of the method: as §1

LOC_OS03G12390-cb001 = tested on: LOC_OS03G12390-cb001
Summary of the method: as §1

LOC_OS03G27990-cb004 = tested on: LOC_OS03G27990-cb004
Summary of the method: as §1

LOC_OS03G50450-cb001 = tested on: LOC_OS03G50450-cb001
Summary of the method: as §1

LOC_OS03G50810-cb003 = tested on: LOC_OS03G50810-cb003
Summary of the method: as §1

LOC_OS04G35114-cb001 = tested on: LOC_OS04G35114-cb001
Summary of the method: as §1

LOC_OS04G38480-cb003 = tested on: T1, LOC_OS04G38480-cb003
T1 sequence (whole entry): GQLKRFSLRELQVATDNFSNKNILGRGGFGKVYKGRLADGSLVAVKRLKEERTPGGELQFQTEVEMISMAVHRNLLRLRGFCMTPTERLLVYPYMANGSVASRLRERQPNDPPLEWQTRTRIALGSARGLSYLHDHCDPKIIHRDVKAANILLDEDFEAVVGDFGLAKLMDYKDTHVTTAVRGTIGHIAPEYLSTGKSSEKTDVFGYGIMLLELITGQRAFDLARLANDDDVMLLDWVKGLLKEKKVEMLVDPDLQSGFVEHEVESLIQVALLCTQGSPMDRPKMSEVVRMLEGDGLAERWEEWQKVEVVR
Summary of the method: as §1

LOC_OS04G41100-cb001 = tested on: T2, LOC_OS04G41100-cb001
T2 sequence (whole entry): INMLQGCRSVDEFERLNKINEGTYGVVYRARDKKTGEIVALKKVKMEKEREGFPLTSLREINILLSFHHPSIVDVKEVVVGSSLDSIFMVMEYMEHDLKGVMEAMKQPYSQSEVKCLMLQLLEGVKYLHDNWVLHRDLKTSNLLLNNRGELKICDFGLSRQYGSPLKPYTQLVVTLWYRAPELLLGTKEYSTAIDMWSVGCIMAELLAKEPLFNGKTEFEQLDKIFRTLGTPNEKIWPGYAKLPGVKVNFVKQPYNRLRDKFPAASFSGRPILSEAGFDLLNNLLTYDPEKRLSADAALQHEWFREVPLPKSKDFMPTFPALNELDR
Summary of the method: as §1

LOC_OS04G57630-cb004 = tested on: LOC_OS04G57630-cb004
Summary of the method: as §1

LOC_OS05G07850-cb002 = tested on: LOC_OS05G07850-cb002
Summary of the method: as §1

LOC_OS05G16824-cb004 = tested on: LOC_OS05G16824-cb004
Summary of the method: as §1

LOC_OS05G28520-cb001 = tested on: LOC_OS05G28520-cb001
Summary of the method: as §1

LOC_OS05G30820-cb001 = tested on: LOC_OS05G30820-cb001
Summary of the method: as §1

LOC_OS05G43570-cb004 = tested on: LOC_OS05G43570-cb004
Summary of the method: as §1

LOC_OS06G16330-cb003 = tested on: LOC_OS06G16330-cb003
Sequence of LOC_OS06G16330-cb003 (as listed by the source): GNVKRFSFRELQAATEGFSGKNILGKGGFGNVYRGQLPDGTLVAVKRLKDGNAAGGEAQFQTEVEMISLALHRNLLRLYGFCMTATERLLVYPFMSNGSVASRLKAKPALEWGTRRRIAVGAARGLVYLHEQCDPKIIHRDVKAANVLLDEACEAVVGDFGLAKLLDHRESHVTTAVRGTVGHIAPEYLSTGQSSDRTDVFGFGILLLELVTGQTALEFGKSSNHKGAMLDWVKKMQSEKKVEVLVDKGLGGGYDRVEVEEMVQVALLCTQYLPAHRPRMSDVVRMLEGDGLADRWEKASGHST
Summary of the method: as §1

LOC_OS06G22820-cb001 = tested on: T3, LOC_OS06G22820-cb001
T3 sequence (whole entry): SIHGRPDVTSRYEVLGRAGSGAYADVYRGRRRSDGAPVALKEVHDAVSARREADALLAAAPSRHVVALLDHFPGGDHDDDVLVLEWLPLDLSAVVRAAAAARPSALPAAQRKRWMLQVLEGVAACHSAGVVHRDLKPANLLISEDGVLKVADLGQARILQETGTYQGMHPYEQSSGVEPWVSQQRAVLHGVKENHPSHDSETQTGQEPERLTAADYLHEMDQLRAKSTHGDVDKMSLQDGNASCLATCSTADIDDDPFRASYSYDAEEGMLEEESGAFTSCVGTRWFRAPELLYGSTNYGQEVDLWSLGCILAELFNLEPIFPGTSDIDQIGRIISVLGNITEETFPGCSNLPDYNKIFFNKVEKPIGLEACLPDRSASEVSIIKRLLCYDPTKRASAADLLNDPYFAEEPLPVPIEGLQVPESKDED
Summary of the method: as §1

LOC_OS07G06570-cb004 = tested on: LOC_OS07G06570-cb004
Summary of the method: as §1

LOC_OS07G07230-cb001 = tested on: LOC_OS07G07230-cb001
Summary of the method: as §1
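Also: purified Escherichia coli-expressed rice kinase domain construct.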

| Compound | thermal shift delta Tm (LOC_OS02G45750-cb003) [°C] | thermal shift delta Tm (LOC_OS02G54510-cb004) [°C] | thermal shift delta Tm (LOC_OS03G04050-cb001) [°C] | thermal shift delta Tm (LOC_OS03G12390-cb001) [°C] | thermal shift delta Tm (LOC_OS03G27990-cb004) [°C] | thermal shift delta Tm (LOC_OS03G50450-cb001) [°C] | thermal shift delta Tm (LOC_OS03G50810-cb003) [°C] | thermal shift delta Tm (LOC_OS04G35114-cb001) [°C] | thermal shift delta Tm (LOC_OS04G38480-cb003) [°C] | thermal shift delta Tm (LOC_OS04G41100-cb001) [°C] | thermal shift delta Tm (LOC_OS04G57630-cb004) [°C] | thermal shift delta Tm (LOC_OS05G07850-cb002) [°C] | thermal shift delta Tm (LOC_OS05G16824-cb004) [°C] | thermal shift delta Tm (LOC_OS05G28520-cb001) [°C] | thermal shift delta Tm (LOC_OS05G30820-cb001) [°C] | thermal shift delta Tm (LOC_OS05G43570-cb004) [°C] | thermal shift delta Tm (LOC_OS06G16330-cb003) [°C] | thermal shift delta Tm (LOC_OS06G22820-cb001) [°C] | thermal shift delta Tm (LOC_OS07G06570-cb004) [°C] | thermal shift delta Tm (LOC_OS07G07230-cb001) [°C] |
| --- | --- | --- | --- | --- | --- | --- | --- | --- | --- | --- | --- | --- | --- | --- | --- | --- | --- | --- | --- | --- |
| FC(F)(F)c1ccc(/C=C/c2nc(COc3ccc(CCCCn4ccnn4)cc3)co2)cc1 [Mubritinib (TAK 165)] | 0.54 | 0.1 | 0.37 | 0 | 0.51 | 0.76 | 0.3 | 0.27 | 0.25 | 0.36 | 0.31 | 0.65 | -1.49 | 0.05 | 0.57 | 0.39 | -0.19 | 0.32 | 0.47 | -1.09 |
| COc1ccc(CCNCc2ccc(OCc3ccc(Cl)nc3)c(OC)c2)cc1OC | -0.45 | 0 | 0 | -0.53 | 0.12 | -0.17 | 0.18 | 0.23 | 0.05 | 0.41 | 0.32 | -0.86 | -5.08 | 0.09 | 0.33 | -0.15 | -0.05 | 0.26 | 0.85 | 0.59 |
| CC#CC(=O)Nc1ccc2ncnc(Nc3cccc(Br)c3)c2c1 | -0.66 | 0.79 | 0.48 | 0.54 | 0.39 | -0.04 | 1.24 | 3.68 | 1.41 | 0.03 | 1.19 | 9.9 | -2.35 | 0.85 | 0.66 | 0.95 | 3.13 | 0.56 | 1.04 | 0.05 |
| Cc1c(C(=O)Nc2ccc(Oc3ccnc4[nH]cc(-c5ccccc5)c34)c(F)c2)c(=O)n(-c2ccc(F)cc2)n1C | 1.92 | -0.32 | 0.37 | 1.39 | 0.47 | 0.52 | 1.79 | 5.04 | 3.56 | 1.06 | 0.42 | 14.4 | 1.37 | 0.13 | 0.63 | 0.25 | 6.4 | 0.86 | 1.05 | -0.13 |
| CN(C)C[C@@H]1CCn2cc(c3ccccc32)C2=C(C(=O)NC2=O)c2cn(c3ccccc23)CCO1 | -0.25 | 0.16 | 0.36 | 0.08 | 0.5 | -0.45 | 1.85 | 6.19 | 2.42 | 0.73 | -0.32 | 5.79 | 2.45 | 0.65 | 0.63 | 0.63 | 0.27 | 0.46 | 2.56 | 0.33 |
| O=C1NC(=O)C(=Cc2ccc(-c3ccc(F)cc3)o2)S1 (stereo in doubt) | 0.93 | 0.18 | 0.6 | 0.59 | 0.53 | 0.23 | 0.29 | 1.05 | 0.83 | 0.69 | 0.48 | 1.37 | -3.64 | 0.89 | 0.73 | 1.06 | 0.12 | 0.65 | 0.53 | 0.04 |
| C[C@H](Nc1ncnc2[nH]cnc12)c1cc2ccc(F)cc2nc1-c1ccccn1 | 0.75 | 0.11 | 0.38 | 0.1 | 0.16 | 0.69 | 0.49 | 0.44 | 1.43 | 0.13 | 0.18 | 0.48 | 0.99 | 0.62 | 0.48 | 0.58 | 0.43 | 0.53 | 0.76 | 0.2 |
| O=C(Nc1cccc(Cl)c1)Nc1ncc(CCNc2ncnc3ccsc23)s1 [SNS-314 Mesylate] | 0.93 | 0.38 | 1.02 | 1.77 | 0.36 | 0.82 | 0.75 | 1.73 | 2.48 | 1.12 | 2.15 | 7.18 | 2.52 | 1.77 | 0.46 | 1.08 | 4.68 | 1.24 | 0.91 | -0.06 |
| Cc1cc(C(C)Nc2ccccc2)c2nc(N3CCOCC3)cc(=O)n2c1 (stereo not given) | -0.62 | 0.09 | 0.44 | -0.12 | 0.21 | 0.33 | -0.02 | 0.33 | 0.36 | 0.33 | -0.32 | 0.35 | -2.9 | 0.25 | 0.38 | 0.22 | 0.32 | 0.59 | 0.64 | 0.53 |
| O=C(NCc1cccc(O)c1)Nc1nc(-c2ccncc2)cs1 | -1.72 | 0.56 | 1.15 | 0.54 | 1.06 | 0.51 | 0.05 | 1.65 | 0.86 | 0.95 | 1.08 | 3.27 | -3.55 | 0.81 | 0.5 | 1.02 | 0.47 | 0.43 | 1.09 | 0.35 |
| Cn1cc(-c2ccc(F)c(C(F)(F)F)c2)nc1C1CCN(c2ncnc3[nH]ncc23)CC1 | 0.33 | 0.45 | 0.47 | -0.18 | 0.44 | 0.81 | 0.37 | 0.97 | 0.91 | 0.15 | 0.14 | 0.42 | -7.63 | 0.22 | 0.54 | 0.45 | 0.11 | 0.36 | 0.72 | 0.63 |
| Cc1cccc(Nc2nc(NC3CCCCC3N)ncc2C(N)=O)c1 (stereo not given) | 0.65 | 1.67 | 0.03 | 2.43 | 3.15 | 4.23 | 1.34 | 0.3 | 1.83 | 0.73 | 0.83 | 7.79 | 5.17 | 0.36 | 2.02 | 0.63 | 6.85 | 0.81 | 1.04 | 0.47 |
